Data reported in PubChem BioAssay AID540332 (The Scripps Research Institute Molecular Screening Center, 2011).
A number with no mark means an inactive call. The rule behind the calls is not given here.

Test system: Potassium Channel KATP
Test: selectivity profile across receptors and CYP450s – biochemical, Ricerca HitProfilingScreen, CYP450, set 2, selectivity assay for S1P4 agonist project, profiling panel (AID 540332)
Conditions: at 30 µM; active compounds read high

## COCCN=C1S/C(=C\c2cc(C)n(-c3ccc(F)cc3F)c2C)C(=O)N1C
  inhibition: -5%
